PubChem BioAssay (NCATS)
Results filed as inconclusive are left out. Calls of active or inactive are those of the source. Unless noted, calls follow the shape of the dose curve; as a rule, active = well fitted curve in the direction sought with a large enough effect; inconclusive = small, poorly fitted or top-dose-only effect, or another doubt; inactive = no such curve, though single readings can be large; an effect the other way counts as inactive or inconclusive.

What was measured:
[1] = target: ATP-dependent 6-phosphofructokinase (Trypanosoma brucei brucei) (UniProt O15648); assay: qHTS Assay to Find Inhibitors of T. brucei phosphofructokinase: hit validation (AID 492961);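 also: luminescence reports ADP formed as PFK phosphorylates fructose-6-phosphate with ATP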
Sequence of ATP-dependent 6-phosphofructokinase (Trypanosoma brucei brucei) (O15648 whole entry, looked up): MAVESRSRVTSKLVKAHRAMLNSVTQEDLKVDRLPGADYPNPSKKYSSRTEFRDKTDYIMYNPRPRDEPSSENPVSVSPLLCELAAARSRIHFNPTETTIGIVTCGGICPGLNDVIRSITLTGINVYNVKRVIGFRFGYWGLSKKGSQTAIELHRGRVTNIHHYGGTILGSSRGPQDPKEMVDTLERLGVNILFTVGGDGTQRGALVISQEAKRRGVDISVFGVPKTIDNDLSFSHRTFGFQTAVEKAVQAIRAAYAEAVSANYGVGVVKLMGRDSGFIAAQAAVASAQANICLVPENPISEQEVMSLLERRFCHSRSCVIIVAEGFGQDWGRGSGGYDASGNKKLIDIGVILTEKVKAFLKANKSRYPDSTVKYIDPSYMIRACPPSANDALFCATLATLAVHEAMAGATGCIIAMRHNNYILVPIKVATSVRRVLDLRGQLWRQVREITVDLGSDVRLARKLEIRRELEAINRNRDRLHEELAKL
How it was run: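 In this biochemical qHTS validation, titrated compounds were tested against 1.25 nM PFK with 0.1 mM ATP and 0.5 mM F6P. Percent activity came from controls lacking or containing enzyme.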

CP192 = assay: qHTS profiling for inhibitors of Plasmodium falciparum proliferation (AID 504749); also: nearly all actives have a fitted effect of over 60% in size; conditions: P. falciparum in erythrocytes, SYBR Green DNA, 72 h; series mostly up to 28.7 µM
How it was run: (§1)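 In a 72 h erythrocytic culture (37 C, humidified, 5% CO2) at 2.5% hematocrit and 0.3% starting parasitemia, compounds were tested; SYBR Green I in detergent lysis buffer stained parasite DNA overnight.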

CP194 = assay: as above; conditions: P. falciparum in erythrocytes, SYBR Green DNA, 72 h; series mostly up to 28.7 µM
How it was run: as §1

CP201 = assay: as above; conditions: P. falciparum in erythrocytes, SYBR Green DNA, 72 h; series mostly up to 28.7 µM
How it was run: as §1

CP203 = assay: as above; conditions: P. falciparum in erythrocytes, SYBR Green DNA, 72 h; series mostly up to 28.7 µM
How it was run: as §1

CP262 = assay: as above; conditions: P. falciparum in erythrocytes, SYBR Green DNA, 72 h; series mostly up to 28.7 µM
How it was run: as §1

CP266 = assay: as above; conditions: P. falciparum in erythrocytes, SYBR Green DNA, 72 h; series mostly up to 28.7 µM
How it was run: as §1

CP268 = assay: as above; conditions: P. falciparum in erythrocytes, SYBR Green DNA, 72 h; series mostly up to 28.7 µM
How it was run: as §1

CP269 = assay: as above; conditions: P. falciparum in erythrocytes, SYBR Green DNA, 72 h; series mostly up to 28.7 µM
How it was run: as §1

CP291 = assay: as above; conditions: P. falciparum in erythrocytes, SYBR Green DNA, 72 h; series mostly up to 28.7 µM
How it was run: as §1

CP305 = assay: as above; conditions: P. falciparum in erythrocytes, SYBR Green DNA, 72 h; series mostly up to 28.7 µM
How it was run: as §1

CP325 = assay: as above; conditions: P. falciparum in erythrocytes, SYBR Green DNA, 72 h; series mostly up to 28.7 µM
How it was run: as §1

CP335 = assay: as above; conditions: P. falciparum in erythrocytes, SYBR Green DNA, 72 h; series mostly up to 28.7 µM
How it was run: as §1

DIV30 = assay: as above; conditions: P. falciparum in erythrocytes, SYBR Green DNA, 72 h; series mostly up to 28.7 µM
How it was run: as §1

GB4 = assay: as above; conditions: P. falciparum in erythrocytes, SYBR Green DNA, 72 h; series mostly up to 28.7 µM
How it was run: as §1

PC26 = assay: as above; conditions: P. falciparum in erythrocytes, SYBR Green DNA, 72 h; series mostly up to 28.7 µM
How it was run: as §1

W2 = assay: as above; conditions: P. falciparum in erythrocytes, SYBR Green DNA, 72 h; series mostly up to 28.7 µM
How it was run: as §1

[2] = Cell Viability - LYMP1-002 - Assay at 24 hr (AID 993)
How it was run: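 Viability was judged from intracellular ATP using a luciferase read-out, following a 24-hour compound incubation at 37 C of lymphoblastoid cells seeded at 2500 per well. Concentration-response data were fitted to the Hill equation for AC50.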

[3] = Cell Viability - LYMP2-023 (AID 975);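 also: cellular ATP measured by luciferase luminescence as viability proxy; nearly all actives have a fitted effect of over 55% in size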
How it was run: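 In this qHTS, ATP-based luciferase luminescence (CellTiter-Glo) is quantified in human lymphoblastoid cells after 24 hr compound treatment at 37 C; tetraoctylammonium bromide serves as positive control. Concentration-response curves are Hill-fitted to give AC50.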

[4] = target: Thyroid hormone receptor beta (Homo sapiens) (UniProt P10828); assay: qHTS assay for small molecule agonists of thyroid hormone receptor beta signaling (AID 588545; calls by dose curve)
Sequence of Thyroid hormone receptor beta (Homo sapiens) (P10828 whole entry, looked up): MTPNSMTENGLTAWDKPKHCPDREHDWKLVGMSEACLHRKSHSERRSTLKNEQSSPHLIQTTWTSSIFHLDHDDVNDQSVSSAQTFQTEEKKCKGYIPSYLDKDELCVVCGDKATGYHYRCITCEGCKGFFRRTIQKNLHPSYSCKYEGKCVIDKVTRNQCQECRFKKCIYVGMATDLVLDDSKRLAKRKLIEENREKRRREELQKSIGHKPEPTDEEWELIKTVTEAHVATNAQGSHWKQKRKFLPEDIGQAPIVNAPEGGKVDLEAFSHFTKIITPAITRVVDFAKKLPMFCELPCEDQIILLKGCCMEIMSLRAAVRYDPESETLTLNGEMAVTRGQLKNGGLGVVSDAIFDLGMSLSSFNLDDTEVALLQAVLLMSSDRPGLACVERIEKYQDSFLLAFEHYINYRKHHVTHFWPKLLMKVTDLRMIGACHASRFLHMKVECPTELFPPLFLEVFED
How it was run: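 Stimulation of a TR-driven beta-lactamase reporter was quantified in GripTite HEK 293 cells. Compound series ran for 18 hrs; curves were normalized to T3 and DMSO controls and fitted to yield EC50.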

Measured: Potency

CC(=O)OC1CC2CCC1(C)C2(C)C (stereo not drawn)
not listed: [2] | [3] | [4]
inactive: all other assays above

C=CC(=C)CCC=C(C)C
inactive: [2]

COc1cc(/C=C/c2ccccc2)oc(=O)c1
inactive: [3] | [2] | [4]

O=C(O)c1ccccc1
inactive: [3]

C=CC(C)(CCC=C(C)C)OC(C)=O (stereo not drawn)
inactive: [4]
